# Screening data deposited in PubChem BioAssay by several laboratories.
# This is a sample that favours compounds with a hit; in the whole collection about 0.54% have one here.
# Efflux pump inh – blocks antifungal efflux pumps in multiplex yeast assay; inhibition, % at 10 µM; S. cerevisiae Candida pump triplex, Nile Red efflux; actives 0.44% (n = 330,000); AID 485275;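 active = plate passing quality check with inhibition over a set limit, or well fluorescence over plate mean plus 4 SD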;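 also: Nile Red retained in pooled yeast measured as flow cytometry median fluorescence; 0% = buffer negative control and 100% = Enniatin B positive control; higher means more Nile Red kept so more efflux inhibition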
# Rtt109 HAT inh – inhibitors of Candida albicans Rtt109/Vps75 histone acetyltransferase; purified Rtt109/Vps75, ThioGlo CoA-SH fluorescence, 4 h; inhibition, % at 34.9 µM; actives 0.16% (n = 330,000); AID 540336;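 active = inhibition of at least 50% in every replicate; inconclusive = best replicate reaches 50% inhibition but some replicates fall short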
# PDI turbidity – PDI (human) enzyme inhibition | PDI insulin aggregation turbidity, A650, 90 min | inhibition, % at 10 µM | actives 0.052% (n = 350,000) | AID 588391 | P07237;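 active = mean inhibition across replicates of 30% or more, whatever share of single replicates reach that level; inconclusive = mean inhibition below 30% while every single replicate reaches 30%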
# Target sequence (P07237 whole entry, looked up): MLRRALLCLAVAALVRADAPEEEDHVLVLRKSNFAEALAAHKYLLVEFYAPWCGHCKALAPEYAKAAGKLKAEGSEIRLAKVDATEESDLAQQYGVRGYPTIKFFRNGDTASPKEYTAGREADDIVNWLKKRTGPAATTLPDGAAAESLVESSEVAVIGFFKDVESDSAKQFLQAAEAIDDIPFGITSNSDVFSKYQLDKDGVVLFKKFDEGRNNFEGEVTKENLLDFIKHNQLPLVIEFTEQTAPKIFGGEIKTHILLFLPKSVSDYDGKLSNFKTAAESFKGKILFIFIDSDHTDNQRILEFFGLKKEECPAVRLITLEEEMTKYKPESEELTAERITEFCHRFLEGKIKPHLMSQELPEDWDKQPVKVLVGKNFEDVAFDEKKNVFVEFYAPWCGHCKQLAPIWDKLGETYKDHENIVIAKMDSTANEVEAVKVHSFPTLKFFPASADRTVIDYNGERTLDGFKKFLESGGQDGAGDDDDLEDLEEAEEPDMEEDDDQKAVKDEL
# PvdQ inh – blocks Pseudomonas aeruginosa PvdQ acylase activity | purified PvdQ acylase, fluorescence plate reader | inhibition, % at 10 µM | actives 0.063% (n = 340,000); in the data active = inhibition above about 30%, passing the limit was not always enough; inconclusive = no clear call, values can overlap the other calls;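 also: 0% = vehicle neutral wells and 100% = reference inhibitor wells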
# ERp5 block – inhibitors of human ERp5; Q15084; actives 0.05% (n = 350,000); ERp5 insulin aggregation, absorbance 650 nm, 90 min; inhibition, % at 9.99 µM;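 active = mean replicate inhibition above about 25%, with every replicate also reaching it, limit read from the data, passing the limit was not always enough; inconclusive = only one of those two criteria met; inactive = neither criterion met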
# Numbers without * were called inactive; u = inconclusive; x = no result shown; + = active, no number.
SMILES,Efflux pump inh,Rtt109 HAT inh,PDI turbidity,PvdQ inh,ERp5 block
Nc1c(C(=O)c2ccccc2)oc2ccc([N+](=O)[O-])cc12,0,55*,10,7,-13
C[C@@H]1CCCCO[C@@H](CN(C)CC2CCCCC2)[C@@H](C)CN([C@H](C)CO)C(=O)c2cc(NC(=O)Nc3ccc(F)cc3)ccc2O1,x,x,x,x,10
CN1CCC(NC(=O)NC2CCCCC2)CC1,0,-15,1,-14,4
CCCNC(=O)C[C@H]1C[C@@H]2c3cc(NC(=O)CC4CC4)ccc3O[C@@H]2[C@@H](CO)O1,x,x,x,x,62*
Cc1cccc(NC(=O)c2cccc(NC(=O)c3ccco3)c2)c1,x,-5,2,-9,4
COCC(=O)N1CC2(C1)CN(Cc1cc(F)ccc1F)[C@H](CO)c1c2c2ccc(OC)cc2n1C,x,x,x,x,-3
N#CC1=C(S)N(c2ccc(F)cc2)C(c2cccs2)NC1=O (stereo not given),x,9,17,-13,x
CCOc1ccccc1C(=O)NCC(=O)OCc1csc(CC(=O)Nc2ccc(C)cc2)n1,0,-10,5,-15,-14
O=C1Nc2cc(C(=O)NCCCN3CCCC3)ccc2S/C1=C\c1ccccc1,0,73*,19,-13,3
CCOC(=O)c1nn(-c2ccc(C)cc2)c(C)c1C(C)=O,0,21,0,2,x
Cc1cc(=O)oc2cc(OCC(=O)Nc3nnc(CC(C)C)s3)ccc12,0,-4,3,-7,x
CC(C)Cn1c(N)c(C(=O)COC(=O)c2ccc(O)cc2)c(=O)n(C)c1=O,0,-1,55*,-13,0
COc1ccc(-c2cc(C(F)F)n3ncc(C(=O)N4CCN(C(=O)c5ccco5)CC4)c3n2)cc1,0.8*,-3,-4,-6,2
CCC(C)N1C(=O)/C(=C/c2c(NCCCOC(C)C)nc3c(C)cccn3c2=O)SC1=S (stereo not given),0.8*,7,7,10,20
C[C@@H]1CN([C@H](C)CO)C(=O)Cc2cc(NC(=O)Nc3cccc4ccccc34)ccc2O[C@@H]1CN(C)C(=O)Nc1cccc2ccccc12,x,x,x,x,52*
O=C(C1=C[C@@H](c2ccc(Br)cc2)C[C@@H](OCc2ccc(CO)cc2)O1)N1CCCC1,x,x,x,x,1
CNC(CC(=O)c1ccc([N+](=O)[O-])cc1)C(Cl)(Cl)Cl (stereo not given),9.4*,3,-14,-10,x
O=C(/C=C/c1ccc(Cl)cc1)NCc1ccncc1,0,53*,-13,20,x
CC1(C)OC(=O)N(c2ccccc2)C12C=Cc1cc(Br)ccc1O2 (stereo not given),0,53*,-19,5,x
Cc1ccc(-c2ccc3c(c2)O[C@@H](CN(C)C)[C@H](C)CN([C@H](C)CO)S3(=O)=O)cc1,x,x,x,x,2
C[C@@H]1CN([C@@H](C)CO)C(=O)c2cc(-c3cccc(C#N)c3)cnc2O[C@H]1CN(C)Cc1cncnc1,x,x,x,x,84*
COc1ccc2c3c(n(C)c2c1)[C@H](CO)N(C(=O)C1CCCC1)CC31CCN(C(=O)CN(C)C)CC1,x,x,x,x,-4
C[C@H]1CN([C@@H](C)CO)C(=O)Cc2cc(NS(=O)(=O)c3ccc(Cl)cc3)ccc2O[C@H]1CN(C)C(=O)Nc1ccccc1,x,x,x,x,5
CN(C)CC(=O)N1[C@@H](CO)[C@@H](c2ccccc2)C12CN(C(=O)c1cccc(F)c1)C2,x,x,x,x,2
COC(=O)C[C@@H]1C[C@H]2c3cc(NC(=O)Cc4ccncc4)ccc3O[C@H]2[C@@H](CO)O1,x,x,x,x,0
SMILES,Efflux pump inh,Rtt109 HAT inh,PDI turbidity,PvdQ inh,ERp5 block
Cc1ccc(S(=O)(=O)Nc2cccc3c2O[C@@H](CN(C)S(=O)(=O)c2cccs2)[C@H](C)CN([C@@H](C)CO)C3=O)cc1,x,x,x,x,-20
COC(=O)c1c(NC(=O)c2nn(C)cc2Cl)sc2c1CCCC2,0,-5,3,2,x
O=C(CCN1CCc2ccccc2CC1)c1ccc2c(c1)OCCO2,0,177*,-2,-1,x
Cc1c(Cl)cccc1NC(=S)N=Nc1c(O)n(CN2CCOCC2)c2ccccc12,29*,5,-9,0,x
O=C(O)CCCCCn1c(SCC(=O)c2ccc(O)c(O)c2)nc2ccsc2c1=O,1,7,32*,-11,x
CCN1/C(=C/c2ccc3cc(C)ccc3[n+]2CC)Sc2cc(C)ccc21,x,82*,-4,-23,8
COc1ccccc1NC1=C(Cl)C(=O)N(C2CCCCC2)C1=O,0,52*,-7,13,x
CCN(CC)c1ccc(C(=S)N2CCN(c3ccccc3)CC2)cc1,0,53*,15,2,x
N#Cc1cccnc1Nc1ccc(Cl)cc1,0,x,11,32*,-9
COC(=O)CCS(=O)(=O)c1nc(-c2ccccc2)cc(C(F)(F)F)n1,0,68*,1,-5,x
Fc1ccc(NC(=S)Nc2ccc(Br)cc2)cc1,0,55*,4,-1,x
CC(C)c1cn(CC[C@@H]2CC[C@H](NC(=O)C3CCOCC3)[C@@H](CO)O2)nn1,x,x,x,x,1
COC(=O)c1ccc(NC(=O)c2ccc(NC(=O)c3ccco3)cc2)cc1,11*,-17,-3,-18,-2
O=C(NN1C(=O)C2C3C=CC(C3)C2C1=O)c1ccccc1 (stereo not given),0,-2,-1,-10,2
C[C@H](CO)N1C[C@H](C)[C@@H](CN(C)Cc2ccc(C(=O)O)cc2)Oc2ccc(NS(=O)(=O)c3cccs3)cc2CC1=O,x,x,x,x,43*
COC(=O)c1cc(/C=C/c2ccccc2)on1,0,0,-4,54*,x
Cc1ccc(NC(=O)c2cccc(N3C(=O)C4C5CCC(C5)C4C3=O)c2)c(C)c1 (stereo not given),0,4,-8,-1,x
C[C@H](CO)N1C[C@H](C)[C@H](CN(C)C)Oc2cc(C3=CCCC3)ccc2S1(=O)=O,x,x,x,x,-4
COc1ccc(NC(=O)N2CC3(C2)CN(C(=O)c2cccnc2)[C@H](CO)c2[nH]c4cc(OC)ccc4c23)cc1,x,x,x,x,3
O=C(OCc1ccc(Br)cc1)c1ccncc1,0,57*,2,3,0
O=C(N[C@H]1CC[C@H](CCn2cc(-c3ccccc3)nn2)O[C@H]1CO)c1ccccc1F,x,x,x,x,1
COc1cccc(NC(=O)N[C@@H]2C=C[C@H](CC(=O)Nc3ccc(-c4ccccc4)cc3)O[C@@H]2CO)c1,x,x,x,x,1
O=C(NCCCN1CCCC1=O)c1cncc(Br)c1,0,4,-5,4,x
O=C(NC(=S)Nc1ccc(Oc2ccccc2)cc1)c1ccc(Cl)cc1,0,55*,-7,-1,x
C=CCOC(=O)[C@H]1[C@@H]2C(=O)O[C@@H](c3ccccc3)[C@@H](c3ccccc3)N2[C@@H](c2ccc(OCCOC(=O)[C@H]3C[C@H]4C(=O)N[C@@H](Cc5ccccc5)C(=O)N4[C@H]3c3ccc(O)cc3)cc2)[C@]12C(=O)Nc1ccc(I)cc12,x,x,x,x,0
C#CCSc1ncc(-c2ccccc2)cn1,0,-5,-14,48*,-4
